EPAC1 ag val – human EPAC1 agonism, validation | O95398 | actives 1% (n = 16,000) | AID 1645883 | EPAC1 Rap1b BODIPY-GDP exchange, fluorescence | Potency, µM, for the others: max response, positive = active, most hits filed as activators; note: nearly all actives have a fitted effect of over 70% in size
EPAC2 ant val – human EPAC2 antagonism, validation; EPAC2 Rap1B BODIPY-GDP exchange, fluorescence; actives 1.7% (n = 16,000); Potency, µM (series often up to 112 µM), for the others: top-dose activity, negative = inhibition, usual class: inhibitors; AID 1645886; Q8WZA2;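 note: 100% = activation by cAMP agonist control; nearly all actives have a fitted effect of over 40% in size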
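Fluorescent exchange read-out: 100 nM EPAC2 with 250 nM RAP1B–BODIPY-GDP and 50 uM GDP; BODIPY-GDP release lowers fluorescence. Read at 480/540 nm every 5 min for 30 min at room temperature; normalized to 6.5 mM cAMP.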
* marks the source's active call; other numbers are inactive results; i = inactive; ? = inconclusive; ! = not confirmed by another sample. Most compounds without a hit are left out; they make up all but 3.1% or so of the library. Calls come from the whole dose curve; as a rule, active = well fitted curve in the direction sought with a large enough effect; inconclusive = small, poorly fitted or top-dose-only effect, or another doubt; inactive = no such curve, though single readings can be large; an effect the other way counts as inactive or inconclusive. Unless noted, % is set by controls: 0 for no effect and ±100 for the full control effect; potency is the fitted concentration of half-maximal effect.

SMILES | EPAC1 ag val | EPAC2 ant val
OC1(c2cccnc2)CCN(Cc2ccc3c(c2)CN(Cc2cc4ccccc4s2)CCO3)CC1 | ? | -43%
COc1ccc2c(c1)CCc1cnc(-n3ncc(C(=O)NCCCc4ccncc4)c3C)nc1-2 | -8% | -15%
COc1ccc(C(=O)/C(Br)=C\C(=O)O)cc1 | -13% | 7%
O=c1c(-c2cccs2)nc2cnc(N3CCOCC3)nc2n1Cc1ccc(F)cc1 | 1% | -1%
CCCc1c(OCCCCc2nn[nH]n2)ccc(C(C)=O)c1O | 10% | 8.9µM*!
COc1cc(OC)c(CN2CCOc3ccc(CN4CCC(O)CC4)cc3C2)c(OC)c1 | -22% | 12%
CCOC(=O)N1CCN(Cc2ccc3c(c2)CN(C(=O)c2cc(-c4ccccc4)on2)CCO3)CC1 | 7% | -17%
Cc1ccc(F)cc1S(=O)(=O)NCc1nc(N2CCCC2)c2cccc(C)c2n1 | -1% | -30%
COC(=O)c1c(OC)cc2c(c1C)Oc1c(Cl)c(OC(C)=O)c(Cl)c(C)c1C(=O)O2 | -25% | 11µM*
COc1ccc(-c2c(-c3ccc4c(c3)OCO4)noc2-c2ccsc2)cn1 | -5% | ?
Cc1nn(C)c(Cl)c1CN1CCOc2ccc(CN3CCC(Oc4cccnc4)CC3)cc2C1 | -22% | -6%
O=c1cnc2cnc(Oc3ccccc3)nc2n1Cc1cccs1 | 10% | 13µM*
CC(C)(O)C#Cc1ccc(C(=O)NCCN2Cc3ccccc3OC(c3ccccc3F)C2)o1 (stereo not drawn) | 26% | ?
COc1cccc(Nc2ncc3nc(-c4cccs4)c(=O)n(Cc4cccs4)c3n2)c1 | ? | 4%
CCC(C)[C@H]1COCCS(=O)(=O)N1Cc1ccc(Cl)cc1Cl (stereo partly drawn) | -30% | 28µM*
CC(C)[C@@H](C)/C=C/[C@@H](C)[C@H]1CC[C@H]2/C(=C/C=C3\C[C@@H](O)CC[C@@H]3C)CCC[C@]12C | -116% | -19%
C=C[C@](C)(O)CCC1C(=C)CC(OC(C)=O)C2C(C)(C)CCCC12C (stereo partly drawn) | -116% | 10µM*
CCCCC[C@H](O)/C=C/[C@H]1[C@H](O)CC(=O)[C@@H]1C/C=C\CCCC(=O)O | -13% | -11%
CC1CC(=O)NN=C1c1ccc(NCC(C)(C)NCC(O)COc2cc(Cl)ccc2C#N)cc1 (stereo not drawn) | ? | 5%
CCCCCCCCCCCCCCCC(=O)OC[C@@H](O)[C@H]1OC[C@H](O)[C@H]1O | -37% | -1%
CC(C)c1c(C(=O)N(C)Cc2cccc3ncccc23)cnn1-c1nccc(-c2ccco2)n1 | -19% | -17%
Clc1ccc(C(Cn2ccnc2)OCc2c(Cl)cccc2Cl)c(Cl)c1 (stereo not drawn) | 40µM*! | ?
COc1ccc(C(=O)CC(=O)c2ccc(C(C)(C)C)cc2)cc1 | -40% | 3%
N#CCCn1c(=O)cnc2cnc(OCc3ccccc3)nc21 | 11% | -25%
COc1cccc(Nc2ncc3ncc(=O)n(Cc4cccs4)c3n2)c1 | 112µM* | -14%
SMILES | EPAC1 ag val | EPAC2 ant val
COc1ccccc1-c1oc2ccccc2c(=O)c1OC | 5% | ?
NCCC(=O)[N-][C@@H](Cc1cnc[nH]1)C(=O)O.[Zn] | 17% | 30%
COc1cc(OC)c(C(C)=O)c(O)c1C | -17% | -9%
C=C1CC[C@H](O)C/C1=C\C=C1/CCC[C@]2(C)[C@@H]([C@H](C)CCCC(C)C)CC[C@@H]12 | -135% | ?
Clc1ccc(C(c2ccccc2Cl)C(Cl)Cl)cc1 (stereo not drawn) | ? | 14µM*!
O=C1N[C@@H](Cc2c[nH]c3ccccc23)C(=O)N[C@H]1Cc1c[nH]c2ccccc12 | 4% | -1%
COc1ccc2[nH]cc(CCNc3ncnc4ccc(-c5ccccc5C#N)cc34)c2c1 | 112µM* | -21%
COC(=O)N1CCC2(CC1)CCN(c1cccc(-c3ccccc3)c1)CC2 | 100µM* | -29%
Nc1cc(-c2ccncc2)c[nH]c1=O | ? | 35µM*!
C=C[C@]1(C)C[C@@H](OC(=O)CSC(C)(C)CNC(=O)[C@H](N)C(C)C)[C@]2(C)[C@H](C)CC[C@]3(CCC(=O)[C@H]32)[C@@H](C)[C@@H]1O | -6% | -25%
COc1ccc(C(=O)c2ccc(C)cc2)c(O)c1 | -7% | ?
CC(=O)Oc1ccc(C(c2ccc(OC(C)=O)cc2)c2ccccn2)cc1 | -44% | 18µM*
O=C(O)[C@@H]1C[C@H](CP(=O)(O)O)CCN1 | -34% | -24%
O=C(c1cnccn1)N1CCC[C@@]2(CCN(c3cccc(-c4ccccc4)c3)C2)C1 | 100µM* | ?
O=C(c1cccc(F)c1)N1CCC2(CC1)CN(c1cccc(-c3ccccc3)c1)C2 | 89µM* | ?
O=c1c(-c2ccc(Cl)cc2)nc2cncnc2n1Cc1ccccc1Cl | 112µM* | -22%
OCCO[C@@H]1[C@@H](O)[C@H](O)[C@@H](CO)O[C@@H]1O | -10% | 16%
COC(=O)[C@]12CCC(C)(C)C[C@@H]1[C@@H]1C(=O)C=C3[C@@]4(C)C=C(C#N)C(=O)C(C)(C)[C@@H]4CC[C@@]3(C)[C@]1(C)CC2 | 15% | ?
CN(C)c1ncc2nc(-c3ccc(F)cc3)c(=O)n(CCc3ccccc3)c2n1 | -38% | -3%
O=C1C2CC3CC1CC(O)(C3)C2 | 3% | -23%
Cn1cc(-c2nc3cnc(N4CCOCC4)nc3n(CCC#N)c2=O)c2ccccc21 | 112µM* | 12%
Cc1ccccc1C1(CC(=O)N2CCCC2c2nccs2)CC(=O)N(C2CCCC2)C1=O (stereo not drawn) | -2% | -17%
CC1=C(C(=O)OC(C)C)[C@@H](c2cccc3nonc23)C([N+](=O)[O-])=C(C)N1 | -1% | -51%
COc1ccc(-c2nc3cc(F)ccc3cc2CN(C(=O)c2cccs2)C2CC2)cc1 | -11% | -20%
CCc1oc2ccccc2c1C(=O)c1cc(I)c(O)c(I)c1 | -36% | 63µM*
SMILES | EPAC1 ag val | EPAC2 ant val
CO/N=C(\C(=O)N[C@@H]1C(=O)N2C(C(=O)O)=C(CSc3nnnn3C)CS[C@H]12)c1csc(N)n1 | -17% | 25%
CC(=O)c1ccc2c(c1)N(CCCN1CCN(CCO)CC1)c1ccccc1S2 | 7% | 54%
COc1ccccc1CCNc1ncnc2sc(C(=O)N3CCCC3)c(C)c12 | 6% | -26%
COc1ccc(C(=O)c2ccccc2)c(O)c1 | -21% | 40µM*!
O=C(OC[C@H]1O[C@@H](OC(=O)c2cc(O)c(O)c(OC(=O)c3cc(O)c(O)c(O)c3)c2)[C@H](OC(=O)c2cc(O)c(O)c(OC(=O)c3cc(O)c(O)c(O)c3)c2)[C@@H](OC(=O)c2cc(O)c(O)c(OC(=O)c3cc(O)c(O)c(O)c3)c2)[C@@H]1OC(=O)c1cc(O)c(O)c(OC(=O)c2cc(O)c(O)c(O)c2)c1)c1cc(O)c(O)c(OC(=O)c2cc(O)c(O)c(O)c2)c1 | -126% | 22µM*
CCCN(CCC)c1ccc(/C=C/c2ccnc3ccccc23)cc1 | 100µM* | 262%
C=C[C@@](C)(O)CC[C@@H]1[C@@]2(C)CCCC(C)(C)[C@@H]2CC[C@@]1(C)O | -27% | ?
